Results filed as inconclusive are left out. Calls of active or inactive are those of the source. The call rests on the fitted dose curve; in most records, active means well fitted curve in the direction sought with a large enough effect in the repeat runs; inconclusive means weak or mixed curves; inactive means no such curve, though single readings can be large; an effect the other way counts as inactive or inconclusive.
Experiments:
[1] = A CellTox Green Cytotoxicity Assay to monitor cytotoxicity in HepG2 cells - 0 hour (AID 1224882); further: nearly all actives have a fitted effect of over 35% in size
Outline: (§1)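 Using 1536-well format, dye-containing HepG2 suspension was seeded, allowed 5 h at 37 C/5% CO2, dosed by pintool with compounds, positive and negative controls, and imaged for fluorescence across 40 h.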

[2] = A CellTox Green Cytotoxicity Assay to monitor cytotoxicity in HepG2 cells - 32 hour (AID 1224883); further: nearly all actives have a fitted effect of over 50% in size; further: potency means the concentration at half of the fitted maximal effect
Outline: as §1

[3] = qHTS RealTime-Glo MT Cell Viability Assay in HepG2 cells - 16 hour (AID 1224885); further: nearly all actives have a fitted effect of over 50% in size
Outline: (§2)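 Compound treatment began 5 h after plating HepG2 cells (600/well) with NanoLuc luciferase and prosubstrate. Plates stayed at 37 C for 40 h; luminescence was captured at six time points, 0 h through 40 h.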

[4] = qHTS RealTime-Glo MT Cell Viability Assay in HEK293 cells - 24 hour (AID 1224886); further: nearly all actives have a fitted effect of over 50% in size; further: potency means the concentration at half of the fitted maximal effect; on activity change, negative = cytotoxicity: top concentration of the series differs between compounds
Outline: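 Quantitative high-throughput screen of the Tox21 10K library in HEK293: cells and RealTime-Glo reagents plated together, compound added at 5 h, luminescence monitored through 40 h at 37 C.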

[5] = qHTS RealTime-Glo MT Cell Viability Assay in HEK293 cells - 8 hour (AID 1224887); further: top concentration of the series differs between compounds; nearly all actives have a fitted effect of over 50% in size
Outline: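 Viable HEK293 cells reduce a cell-permeant prosubstrate; the product diffuses out and is consumed by NanoLuc in the medium to give light. Compounds went in after a 5 h incubation and plates were read over the treatment course.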

[6] = A CellTox Green Cytotoxicity Assay to monitor cytotoxicity in HEK293 cells - 16 hour (AID 1224888); further: nearly all actives have a fitted effect of over 35% in size
Outline: (§3)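 Fluorescence intensity, read at 0, 8, 16, 24, 32 and 40 h of compound treatment, reflected dye binding to DNA of dead HEK293 cells; compounds (23 nL, DMSO) were added 5 h after plating cells with reagent.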

[7] = qHTS RealTime-Glo MT Cell Viability Assay in HepG2 cells - 0 hour (AID 1224889); further: nearly all actives have a fitted effect of over 50% in size
Outline: as §2

[8] = A CellTox Green Cytotoxicity Assay to monitor cytotoxicity in HepG2 cells - 8 hour (AID 1224890); further: nearly all actives have a fitted effect of over 45% in size
Outline: as §1

[9] = qHTS assay to identify small molecule antagonists of the estrogen receptor alpha (ER-alpha) signaling pathway using the BG1 cell line in the presence of 0.1 nM 17-beta-estradiol - cell viability counter screen (AID 1259241); further: nearly all actives have a fitted effect of over 40% in size
Outline: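 Cytotoxicity counter-screen: live-cell protease activity measured by fluorescence (30 min reagent step) in the same wells. Cells were VM7Luc4E2 with endogenous ER-alpha and ERE-driven luciferase, treated 22 hr at 37C alongside 0.1 nM 17beta-estradiol final.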

[10] = A CellTox Green Cytotoxicity Assay to monitor cytotoxicity in HEK293 cells - 8 hour (AID 1224884); further: nearly all actives have a fitted effect of over 35% in size
Outline: as §3
On the % scale 0 is the no-effect control and ±100 the full control effect.

CN1CCC(=C2c3ccccc3CCc3sccc32)CC1
inactive: Potency [1] | Potency [3] | Potency [4] | Potency [5] | Potency [6] | Potency [7] | Potency [8] | Potency [9]
active: Potency [2] 23.9 µM

O=C(c1ccccc1)c1ccc2n1CCC2C(=O)O (stereo unspecified)
inactive: Potency [1] | Potency [2] | Potency [3] | Potency [4] | Potency [5] | Potency [6] | Potency [7] | Potency [8] | Potency [9]

O=C1[C@H](CC[C@H](O)c2ccc(F)cc2)[C@@H](c2ccc(O)cc2)N1c1ccc(F)cc1
inactive: Potency [1] | Potency [2] | Potency [3] | Potency [6] | Potency [7] | Potency [9]
active: Potency [4] 23.9 µM

Cn1c(N)nc2nc[nH]c2c1=O
inactive: Potency [1] | Potency [2] | Potency [10] | Potency [3] | Potency [5] | Potency [6] | Potency [7] | Potency [9]

Cc1ccccn1
inactive: Potency [1] | Potency [2] | Potency [3] | Potency [4] | Potency [5] | Potency [6] | Potency [7] | Potency [8] | Potency [9]

CCOc1nc2cccc(C(=O)O)c2n1Cc1ccc(-c2ccccc2-c2nn[nH]n2)cc1
inactive: Potency [1] | Potency [2] | Potency [3] | Potency [4] | Potency [5] | Potency [6] | Potency [7] | Potency [8] | Potency [9]

C#CCOC(=O)[C@@H](C)Oc1ccc(Oc2ncc(Cl)cc2F)cc1
inactive: Potency [1] | Potency [2] | Potency [3] | Potency [4] | Potency [6] | Potency [7] | Potency [8] | Potency [9]

CC(=O)Nc1ccc(/C=N/NC(N)=S)cc1
inactive: Potency [1] | Potency [2] | Potency [3] | Potency [4] | Potency [5] | Potency [6] | Potency [7] | Potency [8] | Potency [9]

CCN(CC)C(C)=O
inactive: Potency [1] | Potency [2] | Potency [3] | Potency [4] | Potency [5] | Potency [6] | Potency [7] | Potency [9]

CC(C)c1ccc2c(C(C)C)cc(C(C)C)c(S(=O)(=O)O)c2c1
inactive: Potency [1] | Potency [10] | Potency [3] | Potency [4] | Potency [5] | Potency [6] | Potency [7] | Potency [8] | Potency [9]

CC(=O)OC/C=C/c1ccccc1
inactive: Potency [1] | Potency [10] | Potency [3] | Potency [4] | Potency [5] | Potency [6] | Potency [7] | Potency [8] | Potency [9]

O=S1(=O)N=C(O)c2ccccc21
inactive: Potency [1] | Potency [10] | Potency [3] | Potency [4] | Potency [5] | Potency [6] | Potency [7] | Potency [8] | Potency [9]

Cc1ccc(C(N)=O)cc1N
inactive: Potency [1] | Potency [10] | Potency [3] | Potency [4] | Potency [5] | Potency [6] | Potency [7] | Potency [8] | Potency [9]

CC1=CCC(C(C)C)C=C1 (stereo unspecified)
inactive: Potency [1] | Potency [10] | Potency [3] | Potency [4] | Potency [5] | Potency [6] | Potency [7] | Potency [8] | Potency [9]

C=Cc1c(C)c2cc3[nH]c(cc4nc(cc5nc(cc1[nH]2)C(C)=C5CCC(=O)O)C(CCC(=O)O)=C4C)c(C)c3C=C
inactive: Potency [1] | Potency [10] | Potency [3] | Potency [4] | Potency [5] | Potency [6] | Potency [7]

N#Cc1c(F)cccc1F
inactive: Potency [1] | Potency [10] | Potency [3] | Potency [4] | Potency [5] | Potency [6] | Potency [7] | Potency [8] | Potency [9]

O=C(O)Cc1sc(-c2ccccc2)nc1-c1ccc(Cl)cc1
inactive: Potency [1] | Potency [10] | Potency [3] | Potency [4] | Potency [5] | Potency [6] | Potency [7] | Potency [8] | Potency [9]

O=C(O)c1cn(C2CC2)c2cc(Cl)c(F)cc2c1=O
inactive: Potency [1] | Potency [2] | Potency [3] | Potency [7] | Potency [8] | Potency [9]

CCCCCC/C=C/C=O
inactive: Potency [1] | Potency [10] | Potency [3] | Potency [4] | Potency [5] | Potency [6] | Potency [7] | Potency [8]

O=[N+]([O-])c1cccc(Cl)c1Cl
inactive: Potency [1] | Potency [10] | Potency [3] | Potency [4] | Potency [5] | Potency [6] | Potency [7] | Potency [8] | Potency [9]

COCCO
inactive: Potency [1] | Potency [10] | Potency [3] | Potency [4] | Potency [5] | Potency [6] | Potency [7] | Potency [8] | Potency [9]

CCc1nn(C2CCCCC2)c2cc(C3(C#N)CCC(C(=O)O)CC3)ccc12 (stereo unspecified)
inactive: Potency [1] | Potency [10] | Potency [3] | Potency [4] | Potency [5] | Potency [6] | Potency [7] | Potency [8] | Potency [9]

COCCCCCCCCOCCC[Si](C)(O[Si](C)(C)C)O[Si](C)(C)C
inactive: Potency [1] | Potency [10] | Potency [3] | Potency [5] | Potency [6] | Potency [7]
active: Potency [4] 2.45 µM

Cc1cccc(Oc2ccccc2)c1
inactive: Potency [1] | Potency [10] | Potency [3] | Potency [5] | Potency [6] | Potency [7] | Potency [8] | Potency [9]
active: Potency [4] 47.8 µM

CC(C)(C)C1CCCCC1O (stereo unspecified)
inactive: Potency [1] | Potency [10] | Potency [3] | Potency [4] | Potency [5] | Potency [6] | Potency [7] | Potency [8] | Potency [9]

O=C(C(=O)c1ccc(Br)cc1)c1ccc(Br)cc1
inactive: cytotoxicity [1] -5.86% [at 15.8 µM] | cytotoxicity increase [10] 6.57% [at 15.8 µM] | activity change, negative = cytotoxic [3] -1.79% [at 15.8 µM] | activity change, negative = cytotoxicity [4] 5.88% [at 15.8 µM] | activity change, negative = cytotoxicity [5] 2.33% [at 15.8 µM] | activity change [6] 0.498% [at 15.8 µM, stronger effect = higher value] | activity change, negative = cytotoxicity [7] -3.46% [at 15.8 µM] | cytotoxicity increase [8] -4.98% [at 15.8 µM] | activity change, negative = cytotoxicity [9] -6.61% [at 19 µM]
